MsrA inhibitor: bovine MsrA inhibition; purified bovine MsrA, absorbance read-out; inhibition, % at 15.5 µM; 360,000 compounds, 0.75% hits
NadD block: blocks S. aureus nicotinate mononucleotide adenylyltransferase; purified NadD enzyme, colorimetric absorbance read-out; inhibition, % at 20 µM; 360,000 compounds, 0.78% hits; AID 602399; in the data active means inhibition above about 26%
rCAG binder: molecules binding r(CAG) RNA repeats. r(CAG) RNA repeat, TO-PRO-1 dye displacement fluorescence. 370,000 compounds, 1.3% hits. inhibition, % at 3 µM. AID 651821;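 active means inhibition above the plate cutoff, the mean of all test compounds on that plate plus 3 SD, cut at about 35% in these data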;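 further: higher means more dye released from RNA so lower well fluorescence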
MsrA act: activates bovine MsrA enzyme | purified bovine MsrA, absorbance read-out | activation, % at 10.6 µM | 360,000 compounds, 0.3% hits | AID 602163; in the data active means activation above about 7.5%
MsrA conf: confirmation of bovine MsrA inhibitors; shares compounds with MsrA inhibitor; purified bovine MsrA, absorbance read-out; inhibition, % at 15.5 µM; 2,300 compounds, 41% hits;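 further: coupled to thioredoxin reductase with NADPH and selenocystamine and DMSO as substrate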
rCAG bind conf: r(CAG) RNA repeat binding, confirmation | shares compounds with rCAG binder | inhibition, % at 3 µM | 4,300 compounds, 70% hits | TO-PRO-1 dye displacement fluorescence;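 active means inhibition above a per-plate cutoff, the mean inhibition of sample wells plus 3 SD, cut at about 35% in these data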;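 further: loss of TO-PRO-1 fluorescence as compound displaces dye from 1x1 AA loop RNA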
dCAG dye counter: counter-screen for rCAG RNA binders: DNA CAG dye complex inhibitors | shares compounds with rCAG binder | d(CAG) DNA oligo TO-PRO-1 dye displacement, fluorescence | inhibition, % at 3 µM | 4,300 compounds, 94% hits | AID 652068;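 active means inhibition above its plate's cutoff, the mean test-well inhibition plus 3 SD, cut at about 4.8% in these data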;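 further: hits displace the dye from DNA and so lower well fluorescence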
Hits are given with their value; 0 = inactive; - = not tested or not shown. Shown are actives, neighbours in structure and some others; about 2.7% of the full set was active somewhere. Unless noted, no stated cut-off is given here; in the data, active means inhibition above about 4.5%; inactive means the rest.

SMILES | MsrA inhibitor | NadD block | rCAG binder | MsrA act | MsrA conf | rCAG bind conf | dCAG dye counter
FC(F)(F)c1ccccc1Cc1c(-c2cccc(Br)c2)nc2ccc(Br)cn12 | 0 | 0 | 0 | 0 | - | - | -
O=C1N/C(=N\S(=O)(=O)Cc2ccccc2)S/C1=C/c1cccc([N+](=O)[O-])c1 | 5.6 | 0 | 81.4 | 0 | 0 | 68.8 | 28.4
C/C(=N\N=C(/N)SC1CC(=O)N(c2ccccc2)C1=O)c1cccs1 (stereo unspecified) | 5.1 | 0 | 41.6 | 0 | 0 | 35.1 | 8.3
Cc1cc(C)cc(C(=O)NCC(=O)OCC(=O)NC2CCCc3ccccc32)c1 (stereo unspecified) | 0 | 0 | 0 | 0 | - | - | -
CCOc1ncccc1C(=O)N(CCC(C)C)c1c(N)n(Cc2ccccc2)c(=O)[nH]c1=O | 0 | 0 | 0 | 0 | - | - | -
C[C@@H]1CCCCO[C@@H](CN(C)C(=O)Nc2ccc3c(c2)OCO3)[C@@H](C)CN([C@H](C)CO)C(=O)c2cc(N(C)C)ccc2O1 | 0 | 0 | 0 | 0 | - | - | -
CCOCCCNC(=O)C(c1ccc(OC)cc1)N(Cc1cccs1)C(=O)c1ccccn1 (stereo unspecified) | 0 | 0 | 0 | 0 | - | - | -
Cc1cccc(-n2c(C)cc(/C=C3\C(=N)N4N=C(CC(C)C)SC4=NC3=O)c2C)c1 | 0 | 0 | 0 | 0 | - | - | -
O=C(CN1C(=O)S/C(=C\c2cccs2)C1=O)Nc1ccc(C(=O)O)c(O)c1 | 5.3 | 0 | 67.0 | 0 | 6.0 | 40.0 | 10.2
COc1cc(/C=C2/NC(=O)N(Cc3ccccc3F)C2=O)cc(OC)c1O | 5.0 | 0 | 0 | 0 | 0 | - | -
COc1ccc(/C=N/NC(=O)c2c(C)n(C)c3ccc(OC)cc23)c(OC)c1 | 4.9 | 0 | 0 | 0 | 0 | - | -
Cc1ccc(S(=O)(=O)/N=C2\C=C(Nc3cccc(C(=O)O)c3)C(=O)c3ccccc32)c(C)c1 | 25.3 | 0 | 75.5 | 0 | 30.2 | 82.6 | 50.0
CCN1C(=O)[C@H]2[C@@H](c3ccc(Cl)cc3)N3C(=O)CN(CCOC)C(=O)[C@@]3(Cc3ccccc3)[C@H]2C1=O | 0 | 0 | 0 | 0 | - | - | -
C=CCNC(N)=S | 0 | 0 | 0 | 0 | - | - | -
CCc1cc(C(=O)O)c(NC(=O)/C=C/c2ccc(OC)c(OC)c2)s1 | 5.6 | 0 | 56.4 | 0 | 4.9 | 39.5 | 9.9
COc1ccccc1NC(=O)CCCCCN1C(=O)c2cccc([N+](=O)[O-])c2C1=O | 0 | 0 | 0 | 0 | - | - | -
COc1cccc(/C=C2/SC(=O)N(CC(=O)N3CCc4ccccc4C3)C2=O)c1OCC(=O)O | 4.8 | 0 | 37.4 | 0 | 0 | 36.1 | 9.7
O=C(CN1C(=O)S/C(=C\c2cccs2)C1=O)Nc1ccc(O)c(C(=O)O)c1 | 5.3 | 0 | 52.3 | 0 | 5.8 | 37.4 | 10.1
COc1cc(/C=N/N=C2/NC(=O)C(CC(=O)O)S2)ccc1OCc1ccc(Cl)cc1 (stereo unspecified) | 5.3 | 0 | 54.4 | 0 | 6.0 | 37.8 | 10.2
O=C(NCc1ccccc1)C1CCCN(c2cnccn2)C1 (stereo unspecified) | 0 | 0 | 0 | 0 | - | - | -
COC(=O)c1ccccc1CSc1nsc(/C=C/N(C)C)c1C#N | - | 0 | - | 0 | - | - | -
COCc1cc(C)n(CC(=O)N/N=C/c2ccc(-c3ccc(Cl)c(C(=O)O)c3)o2)c(=O)c1C#N | 9.1 | 0 | 37.8 | 0 | 9.7 | 40.7 | 13.8
Cc1ccc(NC(=O)CN2C(=O)N/C(=C/c3ccccc3OCc3cccc(C(=O)O)c3)C2=O)cc1 | 4.7 | 0 | 75.8 | 0 | 0 | 63.0 | 26.8
N#Cc1cc(C#N)c(N2CCN(c3ccccn3)CC2)nc1N | 4.7 | 0 | 0 | 0 | 0 | - | -
O=[N+]([O-])c1ccccc1S(=O)(=O)Nc1ccc(-c2ccc(N3CCCC3)nn2)cc1 | 5.0 | 0 | 37.0 | 0 | 0 | 38.3 | 15.9
SMILES | MsrA inhibitor | NadD block | rCAG binder | MsrA act | MsrA conf | rCAG bind conf | dCAG dye counter
CCOc1ccc(/C=C2\SC(=S)N(C)C2=O)cc1OC | 0 | 0 | 0 | 0 | - | - | -
CSc1ccc(/C=C(\C(=O)O)c2ccc(S(=O)(=O)N3CCCCC3)s2)cc1 | 5.9 | 0 | 59.3 | 0 | 0 | 55.3 | 19.6
O=C1CCC([N+](=O)[O-])C(c2ccc3c(c2)OCO3)N1 (stereo unspecified) | 0 | 0 | 0 | 0 | - | - | -
O=C(O)C(Cc1ccccc1)N1C(=O)c2ccccc2C1=O (stereo unspecified) | 0 | 0 | 0 | 0 | - | - | -
COc1ccc(/C=N/N(C)c2cc(=O)n(C)c(=O)[nH]2)cc1OC | 11 | 0 | 0 | 0 | 7.0 | - | -
Cc1ccc(S(=O)(=O)/N=C2\C=C(Nc3cccc(C(=O)O)c3)C(=O)c3ccccc32)cc1 | 41.7 | 0 | 47.1 | 0 | 19.6 | 0 | 4.7
